According to publication PMC4336329 (PLoS ONE, 2015):
Screen size: about 310,000 compounds; about 14,000 (4.5%) showed an effect of 50% or more. The effect is printed as a negative number. The entries come from a sample that favours strong results as a whole.

The compounds below were run against human ether-à-go-go-related gene (hERG) potassium channel (human, UniProt Q12809) (assay: primary screen, population patch clamp on CHO cells stably expressing hERG; higher = less effect of the substance).
Sequence of human ether-à-go-go-related gene (hERG) potassium channel (Q12809 whole entry, looked up): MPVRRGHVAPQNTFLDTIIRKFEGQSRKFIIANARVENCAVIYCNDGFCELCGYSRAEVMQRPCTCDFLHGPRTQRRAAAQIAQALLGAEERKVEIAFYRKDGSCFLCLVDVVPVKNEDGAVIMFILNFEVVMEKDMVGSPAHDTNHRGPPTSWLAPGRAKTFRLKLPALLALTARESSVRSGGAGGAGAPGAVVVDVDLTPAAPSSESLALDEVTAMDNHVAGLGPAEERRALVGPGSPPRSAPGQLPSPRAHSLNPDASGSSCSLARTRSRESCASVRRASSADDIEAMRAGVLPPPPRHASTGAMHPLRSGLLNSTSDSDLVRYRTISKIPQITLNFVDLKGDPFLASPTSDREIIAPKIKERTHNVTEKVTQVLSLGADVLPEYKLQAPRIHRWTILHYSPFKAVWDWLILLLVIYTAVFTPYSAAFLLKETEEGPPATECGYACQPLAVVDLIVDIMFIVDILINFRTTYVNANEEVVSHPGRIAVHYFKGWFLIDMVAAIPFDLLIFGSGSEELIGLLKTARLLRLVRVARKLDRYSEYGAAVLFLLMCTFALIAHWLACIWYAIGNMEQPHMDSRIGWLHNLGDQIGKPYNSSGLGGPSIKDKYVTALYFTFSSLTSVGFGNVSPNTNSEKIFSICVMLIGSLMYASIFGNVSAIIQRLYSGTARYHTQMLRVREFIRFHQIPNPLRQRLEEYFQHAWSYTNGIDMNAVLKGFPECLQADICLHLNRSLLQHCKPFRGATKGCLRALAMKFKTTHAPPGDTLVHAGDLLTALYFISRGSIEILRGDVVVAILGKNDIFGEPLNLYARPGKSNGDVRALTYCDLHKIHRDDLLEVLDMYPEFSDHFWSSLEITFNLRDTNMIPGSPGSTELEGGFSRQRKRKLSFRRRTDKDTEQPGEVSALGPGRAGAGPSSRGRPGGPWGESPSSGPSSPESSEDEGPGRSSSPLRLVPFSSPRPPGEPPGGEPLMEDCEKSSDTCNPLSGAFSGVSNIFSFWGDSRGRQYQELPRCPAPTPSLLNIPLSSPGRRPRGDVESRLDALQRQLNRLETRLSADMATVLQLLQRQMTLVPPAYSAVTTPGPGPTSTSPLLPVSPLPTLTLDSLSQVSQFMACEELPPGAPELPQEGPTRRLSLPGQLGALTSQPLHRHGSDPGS
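Note: peak tail current of the secondary pulse compared with the same well before compound.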

Compared with `Cc1cc(C)n(C(=O)c2cccc([N+](=O)[O-])c2)n1`, `CCOc1ccc(NC(=O)CNC(=O)c2ccc([N+](=O)[O-])cc2)cc1` is lower in “hERG current change (%, negative = inhibition) at 10uM” value: -5.46% for the first, -7.46% for the second.

First: COc1ccc(CCNC(=O)C2CCN(S(=O)(=O)c3cnc[nH]3)CC2)cc1OC
Second: COc1cccc(OC)c1OCCN1CCN(C(=O)c2ccco2)CC1.Cl
The “hERG current change (%, negative = inhibition) at 10uM” value of the first is higher: 13.7% for the first, -16.2% for the second.

Compared with `CCN(C(=O)CSc1nc(N)cc(=O)[nH]1)c1c(N)n(Cc2ccccc2)c(=O)[nH]c1=O`, `O=c1cc(CSc2ccccn2)c2ccccc2[nH]1` is higher in “hERG current change (%, negative = inhibition) at 10uM” value: 2.41% for the first, 9.52% for the second.

Going from `Cc1ccc(S(=O)(=O)NCCCn2ccnc2)cc1C(=O)NC(C)C` to `CN(C)CCNC(=O)c1ccc(CS(=O)(=O)c2ccc(Br)cc2)o1`, the “hERG current change (%, negative = inhibition) at 10uM” value falls from -1.56% to -3.14%.

Going from `O=S(=O)(Nc1ccc2c(c1)OCO2)c1ccc(Br)s1` to `COc1ccccc1/C=N/NC(=O)c1ccc2c(c1)OCO2`, the “hERG current change (%, negative = inhibition) at 10uM” value rises from -18.1% to 7.71%.

First: O=C(O)CCN1CCc2ccccc2C1c1ccncc1 (stereo not shown)
Second: O=C(Cn1c(C(=O)N2CCc3ccccc3C2)cc2sccc21)c1ccccc1
The “hERG current change (%, negative = inhibition) at 10uM” value of the first is higher: 13.2% for the first, 4.01% for the second.

First: Cc1sc(NC(=O)c2ccco2)c(CN2CCC(C)CC2)c1C
Second: Cc1ccc(NC(=O)NCC2CCN(Cc3cccc(Cl)c3)CC2)c(Cl)c1
The “hERG current change (%, negative = inhibition) at 10uM” value of the first is higher: -16.2% for the first, -59.8% for the second.

First: CCN(CC)C(=O)CSc1nnc(CNc2ccc(F)cc2)o1
Second: O=C(CCN1CCN(C(=O)c2ccco2)CC1)Nc1ccc(F)cc1
The “hERG current change (%, negative = inhibition) at 10uM” value of the first is higher: 1.13% for the first, -22.4% for the second.

First: CN(Cc1nc(-c2cccnc2)no1)S(=O)(=O)c1ccc(Br)cc1
Second: CN(Cc1nc(-c2ccncc2)no1)S(=O)(=O)c1ccc(Br)cc1
The “hERG current change (%, negative = inhibition) at 10uM” value of the first is higher: -46% for the first, -58.1% for the second.

First: CN(Cc1nc(-c2ccncc2)no1)S(=O)(=O)c1ccccc1
Second: Cc1ccc(S(=O)(=O)N(C)Cc2nc(-c3ccncc3)no2)cc1
The “hERG current change (%, negative = inhibition) at 10uM” value of the first is higher: 3.91% for the first, -19.5% for the second.

Compared with `CN(Cc1nc(-c2ccncc2)no1)S(=O)(=O)c1ccc(Cl)cc1`, `Cc1ccc(S(=O)(=O)N(C)Cc2nc(-c3ccc(Br)cc3)no2)cc1` is higher in “hERG current change (%, negative = inhibition) at 10uM” value: -55.5% for the first, 4.12% for the second.

Going from `O=C(NNc1nc(-c2ccccc2)cs1)c1cccs1` to `O=C(/C=C/c1ccccc1[N+](=O)[O-])Nc1ccccc1`, the “hERG current change (%, negative = inhibition) at 10uM” value falls from 10.7% to 10.1%.

Going from `O=C(COC(=O)c1ccc(F)cc1F)NCCNC(=O)COC(=O)c1ccc(F)cc1F` to `CCN(CC(=O)Nc1cccc(OC)c1)CC(=O)Nc1ccc(C)cc1Cl`, the “hERG current change (%, negative = inhibition) at 10uM” value falls from 16.8% to -10.4%.

Compared with `Cc1c(Cl)cccc1NC(=O)CN1CCC(C(O)(c2ccccc2)c2ccccc2)CC1`, `Cc1ccccc1NC(=O)NCC1CCN(Cc2cccc(Cl)c2)CC1` is lower in “hERG current change (%, negative = inhibition) at 10uM” value: -12.3% for the first, -60% for the second.

Going from `NNc1nc2c(Cl)ccc(Cl)c2s1` to `NS(=O)(=O)c1cccc(NC(=O)Cc2ccc(Cl)c(Cl)c2)c1`, the “hERG current change (%, negative = inhibition) at 10uM” value falls from 18.6% to 6.09%.

Going from `CC(C)N(CCNC(=O)c1ccc(CS(=O)(=O)c2c(Cl)cccc2Cl)o1)Cc1ccccc1` to `CC(C)N(CCCNC(=O)c1ccc(CS(=O)(=O)c2c(Cl)cccc2Cl)o1)Cc1ccccc1`, the “hERG current change (%, negative = inhibition) at 10uM” value rises from -70.6% to -67.7%.

First: CCN1CCN(CCNC(=O)c2ccc(CS(=O)(=O)c3c(Cl)cccc3Cl)o2)CC1
Second: O=C(NCCN1CCCC1)c1ccc(CS(=O)(=O)c2c(Cl)cccc2Cl)o1
The “hERG current change (%, negative = inhibition) at 10uM” value of the first is higher: -8.19% for the first, -45.5% for the second.

Going from `COC(CNC(=O)c1ccc(CS(=O)(=O)c2c(Cl)cccc2Cl)o1)OC` to `CC1CCCN(CCCNC(=O)c2ccc(CS(=O)(=O)c3c(Cl)cccc3Cl)o2)C1` (stereo not shown), the “hERG current change (%, negative = inhibition) at 10uM” value falls from 21.2% to -44.8%.

Compared with `O=C(NCCc1ccccc1)c1ccc(CS(=O)(=O)c2ccc(Cl)cc2)o1`, `O=C(NCCc1ccccc1)c1ccc(CS(=O)(=O)c2ccc(Br)cc2)o1` is higher in “hERG current change (%, negative = inhibition) at 10uM” value: -2.15% for the first, 10.2% for the second.

Going from `CN(CCNC(=O)c1ccc(CS(=O)(=O)c2ccc(Br)cc2)o1)CCc1ccccc1` to `CN(CCNC(=O)c1ccc(CS(=O)(=O)c2c(Cl)cccc2Cl)o1)CCc1ccccc1`, the “hERG current change (%, negative = inhibition) at 10uM” value rises from -77.5% to -70%.

First: O=C(NCCCN1CCOCC1)c1ccc(CS(=O)(=O)c2c(Cl)cccc2Cl)o1
Second: Cc1ccc(S(=O)(=O)Cc2ccc(C(=O)N3CCN(c4cccc(C)c4C)CC3)o2)cc1
The “hERG current change (%, negative = inhibition) at 10uM” value of the first is higher: 2.35% for the first, -7.95% for the second.

Going from `NC(=O)C1=C[C@H](c2ccc(C(F)(F)F)cc2)C[C@H](OCCCCO)O1` to `Cl.O=C(c1ccco1)N1CCN(CCCCOc2ccc(F)cc2)CC1`, the “hERG current change (%, negative = inhibition) at 10uM” value falls from -4.54% to -74.4%.

Compared with `CCCOc1ccc(C2NC(=S)NC(c3ccccc3)=C2C(=O)Nc2ccc(C)cc2)cc1OC` (stereo not shown), `O=C(NC1CCCCC1)C(c1cccs1)N(C(=O)Cc1c[nH]c2ccccc12)c1ccc(F)cc1` (stereo not shown) is higher in “hERG current change (%, negative = inhibition) at 10uM” value: 0.514% for the first, 14.7% for the second.

First: Cc1ccccc1OCC(=O)NCC1CCCO1 (stereo not shown)
Second: O=C(Cn1c(C(=O)NCC2CCCO2)cc2sccc21)c1ccccc1 (stereo not shown)
The “hERG current change (%, negative = inhibition) at 10uM” value of the first is higher: 13.3% for the first, -3.47% for the second.

Going from `Cc1cc(N/N=C\c2ccccc2)nc(-c2ccccc2O)n1` to `C=CCn1c(=O)c(C(=O)NC(C)c2ccccc2)c(O)c2ccccc21` (stereo not shown), the “hERG current change (%, negative = inhibition) at 10uM” value rises from 4.95% to 18.3%.

Compared with `Cn1c(NC(=O)c2cc(Br)ccc2Cl)cc(=O)n(C)c1=O`, `COc1ccc(C(=O)Oc2c(C)occc2=O)cc1OC` is higher in “hERG current change (%, negative = inhibition) at 10uM” value: 1.62% for the first, 9.93% for the second.

First: CC1C(=O)N2CCCc3cc(S(=O)(=O)N4CCN(c5ccccc5F)CC4)cc1c32 (stereo not shown)
Second: CC1C(=O)N2CCCc3cc(S(=O)(=O)N4CCN(c5ccc(F)cc5)CC4)cc1c32 (stereo not shown)
The “hERG current change (%, negative = inhibition) at 10uM” value of the first is higher: -8.8% for the first, -50.3% for the second.

Going from `COc1ccc(N2CCN(S(=O)(=O)c3cc4c5c(c3)C(C)C(=O)N5CCC4)CC2)cc1` (stereo not shown) to `CN1CCN(c2cc(N3CCc4ccccc4C3)c(F)cc2[N+](=O)[O-])CC1`, the “hERG current change (%, negative = inhibition) at 10uM” value falls from 3.36% to -44.2%.

First: C=CCN(CC=C)Cc1c(O)ccc2c1oc(=O)c1ccccc12
Second: C=CCN(CC=C)Cc1c(O)ccc2c(=O)c(-c3ccccc3)coc12
The “hERG current change (%, negative = inhibition) at 10uM” value of the first is lower: -71.6% for the first, -16.9% for the second.

Compared with `CN(Cc1c(O)ccc2c1oc(=O)c1ccccc12)C1CCCCC1`, `O=C(c1ccc2c(=O)n(Cc3ccccc3Cl)c(=S)[nH]c2c1)N1CCCC1` is higher in “hERG current change (%, negative = inhibition) at 10uM” value: -42.8% for the first, 4.9% for the second.

First: Cc1ccccc1NC(=O)NCC1CCN(C(=O)OC(C)(C)C)CC1
Second: O=C(COC(=O)c1ccccc1SCC(=O)N1CCCC1)NC1CCCCC1
The “hERG current change (%, negative = inhibition) at 10uM” value of the first is lower: -19.6% for the first, -5.12% for the second.

Compared with `Cc1ccc(OCC(=O)N2N=C(C(F)(F)F)CC2(O)C(C)(C)C)cc1C` (stereo not shown), `Cc1cc(Cl)ccc1OCc1n[nH]c(=S)n1C1CCCCC1` is higher in “hERG current change (%, negative = inhibition) at 10uM” value: -15.9% for the first, 21.1% for the second.

First: CC(=O)N1CCN(c2cc(N3CCc4ccccc4C3)c(F)cc2[N+](=O)[O-])CC1
Second: CCN1CCN(c2cc(N3CCc4ccccc4C3)c(F)cc2[N+](=O)[O-])CC1
The “hERG current change (%, negative = inhibition) at 10uM” value of the first is higher: -41.3% for the first, -51.9% for the second.

Going from `O=C(CCC(=O)Nc1ccccc1)NNC(=O)c1ccco1` to `O=C(c1ccco1)N1CCN(CCCCN2C(=O)c3ccccc3C2=O)CC1`, the “hERG current change (%, negative = inhibition) at 10uM” value falls from 8.99% to -40%.

Compared with `CN1CCN(C(=O)c2cc3sccc3n2CC(=O)c2ccccc2)CC1`, `CCN1CCN(C(=O)c2cc3sccc3n2CC(=O)c2ccccc2)CC1` is lower in “hERG current change (%, negative = inhibition) at 10uM” value: -27.6% for the first, -45.5% for the second.

Compared with `O=C(Cn1c(C(=O)N2CCN(C3CCCC3)CC2)cc2sccc21)c1ccccc1`, `O=C(Cn1c(C(=O)N2CCN(C3CCCCC3)CC2)cc2sccc21)c1ccccc1` is higher in “hERG current change (%, negative = inhibition) at 10uM” value: -76.1% for the first, -70.7% for the second.

Compared with `CCOc1cc(N2CCOCC2)c(OCC)cc1NC(=O)C1CC(=O)N(c2ccc(C)cc2)C1` (stereo not shown), `Nc1c(C(=O)Nc2ccccc2)c2nc3ccccc3nc2n1CCCN1CCOCC1` is higher in “hERG current change (%, negative = inhibition) at 10uM” value: -2.64% for the first, 18.7% for the second.

Compared with `CCc1nc(NCCCCCO)c2nnn(Cc3ccccc3F)c2n1`, `C#CCNc1nc(CC)nc2c1nnn2Cc1ccccc1F` is higher in “hERG current change (%, negative = inhibition) at 10uM” value: -28.8% for the first, -0.696% for the second.

Going from `CCc1nc(NCC2CCCN2CC)c2nnn(Cc3ccccc3F)c2n1` (stereo not shown) to `CCCCc1nc(SCC(=O)N2CCCC2)c2c(=O)n(C)c(=O)n(C)c2n1`, the “hERG current change (%, negative = inhibition) at 10uM” value rises from -54.2% to -23%.

First: CCOC(=O)C1C(=O)NC(SCC(=O)Nc2nccs2)=C(C#N)C1c1ccccc1OCC (stereo not shown)
Second: CN1CCN(CCCCOc2cccc3ccccc23)CC1.Cl
The “hERG current change (%, negative = inhibition) at 10uM” value of the first is higher: 13.7% for the first, -27.4% for the second.

First: COc1ccc(OC)c(C2C3CN(C(C)C)CC=C3C(C#N)=C(N)C2(C#N)C#N)c1 (stereo not shown)
Second: Cl.O=C(c1ccco1)N1CCN(CCOc2ccc(F)cc2)CC1
The “hERG current change (%, negative = inhibition) at 10uM” value of the first is higher: -16.2% for the first, -47.4% for the second.

Going from `O=C(O)C(=O)O.c1ccc(CN2CCN(CCOCCOc3cccc4ccccc34)CC2)cc1` to `Cl.O=C(c1ccco1)N1CCN(CCOCCOc2cccc3ccccc23)CC1`, the “hERG current change (%, negative = inhibition) at 10uM” value falls from -43.3% to -62.5%.

With `Cl.O=C(c1ccco1)N1CCN(CCCCOc2cccc3ccccc23)CC1` the “hERG current change (%, negative = inhibition) at 10uM” value was -62.4%.
